PubChem BioAssay (EPA / NIEHS)
Results filed as inconclusive are left out. The source made the active and inactive calls. Rule for the calls, unless noted: active = hit-call score of the fitted dose curve at least 0.9, where 1 is the maximum; inconclusive = response in the unintended direction; inactive = score below 0.9.

Experiments:
[1] = biological target: human Peroxisome Proliferator-activated Receptor alpha (PPARa), PPARA (gene 5465) (UniProt Q07869); experiment: ATG_PPARa_TRANS: Attagene TRANS-FACTORIAL HepG2 Assay for human Peroxisome Proliferator-activated Receptor alpha (PPARa) (AID 2283001)
human Peroxisome Proliferator-activated Receptor alpha (PPARa), PPARA (gene 5465), sequence (Q07869 whole entry, looked up, the tested form may be a part): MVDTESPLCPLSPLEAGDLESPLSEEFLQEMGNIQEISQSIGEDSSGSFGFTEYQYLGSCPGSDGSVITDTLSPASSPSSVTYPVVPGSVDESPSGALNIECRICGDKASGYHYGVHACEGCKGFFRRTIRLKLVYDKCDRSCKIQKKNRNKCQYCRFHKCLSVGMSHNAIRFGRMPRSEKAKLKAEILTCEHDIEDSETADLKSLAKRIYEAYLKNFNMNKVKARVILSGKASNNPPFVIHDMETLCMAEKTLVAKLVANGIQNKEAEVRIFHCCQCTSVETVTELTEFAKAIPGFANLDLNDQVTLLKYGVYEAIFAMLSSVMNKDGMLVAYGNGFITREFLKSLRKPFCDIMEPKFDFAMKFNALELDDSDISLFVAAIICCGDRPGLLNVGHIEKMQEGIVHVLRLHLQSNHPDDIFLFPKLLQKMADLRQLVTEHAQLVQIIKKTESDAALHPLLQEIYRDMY
How it was run: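 Gain-of-signal endpoint: reporter mRNA induction relative to DMSO, detected by fluorescent RT-PCR and capillary electrophoresis. HepG2 cells transiently carried GAL4-UAS-driven reporter units plus NR-Gal4 fusion; exposure lasted 24 h.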

[2] = biological target: human Peroxisome Proliferator-activated Receptor delta (PPARd), PPARD (gene 5467) (UniProt Q03181); experiment: ATG_PPARd_TRANS: Attagene TRANS-FACTORIAL HepG2 Assay for human Peroxisome Proliferator-activated Receptor delta (PPARd) (AID 2283002)
How it was run: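 HepG2 cells transiently transfected with multiplexed GAL4-UAS reporter units and exogenous chimeric NR-Gal4 proteins; 24 h compound exposure. Reporter mRNA measured by RT-PCR, 6-FAM labelling, HpaI digestion and capillary electrophoresis; gain of signal versus DMSO.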

[3] = biological target: human Retinoic Acid Receptor beta (RARb), RARB (gene 5915) (UniProt P10826); experiment: ATG_RARb_TRANS: Attagene TRANS-FACTORIAL HepG2 Assay for human Retinoic Acid Receptor beta (AID 2283004)
human Retinoic Acid Receptor beta (RARb), RARB (gene 5915), sequence (P10826 whole entry, looked up, the tested form may be a part): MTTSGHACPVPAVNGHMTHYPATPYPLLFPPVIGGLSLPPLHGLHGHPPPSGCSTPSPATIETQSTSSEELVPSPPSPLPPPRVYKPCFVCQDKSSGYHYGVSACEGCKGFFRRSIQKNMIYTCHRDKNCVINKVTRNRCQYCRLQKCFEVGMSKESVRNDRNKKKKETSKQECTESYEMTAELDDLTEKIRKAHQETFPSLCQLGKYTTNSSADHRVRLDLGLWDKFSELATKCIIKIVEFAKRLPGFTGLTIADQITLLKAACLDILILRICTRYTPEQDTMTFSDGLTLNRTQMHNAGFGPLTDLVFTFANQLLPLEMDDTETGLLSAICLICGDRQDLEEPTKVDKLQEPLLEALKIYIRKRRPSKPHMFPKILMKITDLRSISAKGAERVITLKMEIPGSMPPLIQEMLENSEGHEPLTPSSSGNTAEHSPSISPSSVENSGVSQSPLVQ
How it was run: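 Induction of reporter mRNA from a chimeric RARb-Gal4 construct was measured by RT-PCR, FAM labelling, HpaI digestion and capillary electrophoresis. Measurements followed 24 h compound treatment of transiently transfected human HepG2 liver cells, with DMSO as baseline.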

[4] = biological target: Peroxisome proliferator-activated receptor gamma (Homo sapiens) (UniProt P37231); experiment: ATG_PPARg_TRANS: Attagene TRANS-FACTORIAL HepG2 Assay for human Peroxisome Proliferator-activated Receptor-gamma (PPARg) (AID 2283007)
Peroxisome proliferator-activated receptor gamma (Homo sapiens), sequence (P37231 whole entry, looked up, the tested form may be a part): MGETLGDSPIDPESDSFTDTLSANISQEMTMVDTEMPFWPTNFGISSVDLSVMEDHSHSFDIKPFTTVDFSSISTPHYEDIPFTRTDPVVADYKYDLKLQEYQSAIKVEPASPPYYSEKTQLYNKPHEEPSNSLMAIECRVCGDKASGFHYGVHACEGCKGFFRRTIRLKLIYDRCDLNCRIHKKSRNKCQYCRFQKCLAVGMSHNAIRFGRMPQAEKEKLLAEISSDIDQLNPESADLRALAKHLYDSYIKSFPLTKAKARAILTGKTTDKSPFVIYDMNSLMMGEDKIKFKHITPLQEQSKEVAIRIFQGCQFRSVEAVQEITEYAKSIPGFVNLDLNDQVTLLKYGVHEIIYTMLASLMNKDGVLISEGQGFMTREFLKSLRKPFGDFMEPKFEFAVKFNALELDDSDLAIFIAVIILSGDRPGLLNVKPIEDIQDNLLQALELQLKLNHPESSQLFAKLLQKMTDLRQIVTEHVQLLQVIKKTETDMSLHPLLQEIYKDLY
How it was run: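 Liver-derived HepG2 cells expressing an exogenous NR-Gal4 chimera alongside GAL4-UAS reporter genes; 24 h exposure. Fluorescence of reporter RT-PCR products, separated by capillary electrophoresis, gives mRNA induction relative to DMSO.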

[5] = biological target: human Retinoic Acid Receptor gamma (RARg), RARG (gene 5916) (UniProt P13631); experiment: ATG_RARg_TRANS: Attagene TRANS-FACTORIAL HepG2 Assay for human Retinoic Acid Receptor gamma (RARg) (AID 2283009)
human Retinoic Acid Receptor gamma (RARg), RARG (gene 5916), sequence (P13631 whole entry, looked up, the tested form may be a part): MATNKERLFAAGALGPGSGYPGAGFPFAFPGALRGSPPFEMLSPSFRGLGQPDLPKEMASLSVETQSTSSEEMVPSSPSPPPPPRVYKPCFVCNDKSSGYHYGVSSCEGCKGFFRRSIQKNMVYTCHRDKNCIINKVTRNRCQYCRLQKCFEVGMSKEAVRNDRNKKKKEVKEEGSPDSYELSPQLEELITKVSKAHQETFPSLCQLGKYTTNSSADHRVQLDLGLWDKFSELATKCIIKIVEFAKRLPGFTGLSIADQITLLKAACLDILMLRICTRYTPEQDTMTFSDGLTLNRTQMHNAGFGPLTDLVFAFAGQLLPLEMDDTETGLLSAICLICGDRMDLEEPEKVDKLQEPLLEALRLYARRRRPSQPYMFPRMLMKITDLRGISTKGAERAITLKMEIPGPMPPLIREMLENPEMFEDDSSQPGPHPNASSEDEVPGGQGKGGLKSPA
How it was run: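 HepG2 transiently transfected with GAL4-UAS reporter units and chimeric NR-Gal4 constructs; 24 h compound exposure. Reporter mRNA quantified by RT-PCR, FAM labeling, HpaI digestion and capillary electrophoresis; gain-of-signal versus DMSO.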

[6] = biological target: human RAR-related Orphan Receptor beta (RORb), RORB (gene 6096) (UniProt Q92753); experiment: ATG_RORb_TRANS: Attagene TRANS-FACTORIAL HepG2 Assay for human RAR-related Orphan Receptor beta (RORb) (AID 2283010)
human RAR-related Orphan Receptor beta (RORb), RORB (gene 6096), sequence (Q92753 whole entry, looked up, the tested form may be a part): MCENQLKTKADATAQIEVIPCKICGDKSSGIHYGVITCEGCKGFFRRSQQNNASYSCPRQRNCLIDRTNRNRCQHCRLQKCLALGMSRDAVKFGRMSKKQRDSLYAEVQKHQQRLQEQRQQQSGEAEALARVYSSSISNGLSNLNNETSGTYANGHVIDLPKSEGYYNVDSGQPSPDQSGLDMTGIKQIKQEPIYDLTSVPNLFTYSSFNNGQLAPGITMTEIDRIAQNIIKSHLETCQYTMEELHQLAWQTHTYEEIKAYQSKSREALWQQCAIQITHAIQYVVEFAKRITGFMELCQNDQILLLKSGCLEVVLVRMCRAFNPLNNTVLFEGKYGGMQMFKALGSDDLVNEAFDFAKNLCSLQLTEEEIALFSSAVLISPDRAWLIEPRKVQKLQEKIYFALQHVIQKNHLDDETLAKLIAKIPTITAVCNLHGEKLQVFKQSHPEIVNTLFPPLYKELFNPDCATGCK
How it was run: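 HepG2 cells transiently transfected with GAL4-UAS reporter units expressing chimeric NR-Gal4 protein; reporter mRNA measured 24 h after dosing by RT-PCR, 6-FAM labelling and capillary electrophoresis. Gain-of-signal fitted relative to DMSO baseline.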

[7] = biological target: human Thyroid Receptor alpha (THRa1), THRA (gene 7067) (UniProt P10827); experiment: ATG_THRa1_TRANS: Attagene TRANS-FACTORIAL HepG2 Assay for human Thyroid Receptor alpha (THRa1) (AID 2283014)
human Thyroid Receptor alpha (THRa1), THRA (gene 7067), sequence (P10827 whole entry, looked up, the tested form may be a part): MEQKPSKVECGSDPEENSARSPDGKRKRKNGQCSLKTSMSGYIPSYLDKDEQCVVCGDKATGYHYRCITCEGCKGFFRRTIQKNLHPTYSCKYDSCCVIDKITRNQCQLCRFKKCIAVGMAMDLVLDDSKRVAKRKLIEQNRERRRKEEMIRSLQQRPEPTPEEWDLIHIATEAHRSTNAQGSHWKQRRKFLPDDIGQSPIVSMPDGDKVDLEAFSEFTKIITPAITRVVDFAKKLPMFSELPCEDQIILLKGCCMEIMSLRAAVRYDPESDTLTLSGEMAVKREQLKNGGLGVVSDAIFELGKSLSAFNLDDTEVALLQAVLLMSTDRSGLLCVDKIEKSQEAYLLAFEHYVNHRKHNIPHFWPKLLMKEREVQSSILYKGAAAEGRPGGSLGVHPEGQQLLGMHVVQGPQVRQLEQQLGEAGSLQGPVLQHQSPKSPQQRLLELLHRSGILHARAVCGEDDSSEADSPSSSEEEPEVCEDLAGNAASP
How it was run: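 Transcripts from GAL4-UAS-driven reporters, measured after 24 h compound exposure by RT-PCR plus capillary electrophoresis of 6-FAM-labeled fragments, were fitted for gain of signal relative to DMSO. Cells: transiently transfected HepG2 expressing NR-Gal4 chimeras.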

[8] = biological target: Retinoic acid receptor alpha (Homo sapiens) (UniProt P10276); experiment: ATG_RARa_TRANS: Attagene TRANS-FACTORIAL HepG2 Assay for human Retinoic Acid Receptor alpha (RARa) (AID 2283005)
Retinoic acid receptor alpha (Homo sapiens), sequence (P10276 whole entry, looked up, the tested form may be a part): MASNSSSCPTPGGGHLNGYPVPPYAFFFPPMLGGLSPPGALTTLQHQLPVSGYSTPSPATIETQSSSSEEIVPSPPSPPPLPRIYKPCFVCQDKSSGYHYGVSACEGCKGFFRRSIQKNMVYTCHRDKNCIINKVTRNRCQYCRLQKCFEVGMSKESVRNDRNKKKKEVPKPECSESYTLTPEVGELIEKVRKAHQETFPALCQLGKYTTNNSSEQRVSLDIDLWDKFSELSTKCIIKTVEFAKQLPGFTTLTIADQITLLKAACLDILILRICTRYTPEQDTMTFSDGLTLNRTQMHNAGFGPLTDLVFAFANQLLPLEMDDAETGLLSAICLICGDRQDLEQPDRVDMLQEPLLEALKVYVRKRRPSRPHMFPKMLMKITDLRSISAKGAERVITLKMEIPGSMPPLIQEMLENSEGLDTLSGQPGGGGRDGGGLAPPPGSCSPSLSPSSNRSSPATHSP
How it was run: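 HepG2 cells transiently transfected with multiple reporter units expressing chimeric RARα-GAL4 fusion, with GAL4-UAS-driven reporters. After 24 h compound exposure, reporter mRNA induction quantified by RT-PCR and capillary electrophoresis with fluorescent labeling; gain-of-signal fitted relative to DMSO control.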

[9] = biological target: Nuclear receptor subfamily 1 group I member 2 (Homo sapiens) (UniProt O75469); experiment: ATG_PXR_TRANS: Attagene TRANS-FACTORIAL HepG2 Assay for human Pregnane X Receptor (PXR) (AID 2283008)
Nuclear receptor subfamily 1 group I member 2 (Homo sapiens), sequence (O75469 whole entry, looked up, the tested form may be a part): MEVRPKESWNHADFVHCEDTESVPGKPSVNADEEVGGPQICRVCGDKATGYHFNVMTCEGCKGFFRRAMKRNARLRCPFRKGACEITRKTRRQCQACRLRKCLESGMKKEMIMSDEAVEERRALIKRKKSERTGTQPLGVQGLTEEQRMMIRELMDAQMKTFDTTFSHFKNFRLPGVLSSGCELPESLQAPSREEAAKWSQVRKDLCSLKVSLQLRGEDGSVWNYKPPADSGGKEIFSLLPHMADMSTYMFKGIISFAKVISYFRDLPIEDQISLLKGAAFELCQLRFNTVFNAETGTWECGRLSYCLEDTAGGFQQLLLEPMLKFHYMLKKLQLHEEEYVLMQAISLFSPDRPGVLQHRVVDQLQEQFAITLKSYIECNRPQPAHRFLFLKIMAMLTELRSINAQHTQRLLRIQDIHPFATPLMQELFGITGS
How it was run: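 Read-out is fluorescence of labelled reporter cDNA fragments separated by capillary electrophoresis after RT-PCR and HpaI digestion. Source: HepG2 cells carrying PXR-GAL4/UAS reporter constructs, treated 24 h; activity fitted upward relative to DMSO.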

[10] = biological target: human RAR-related Orphan Receptor gamma (RORg), RORC (gene 6097) (UniProt P51449); experiment: ATG_RORg_TRANS: Attagene TRANS-FACTORIAL HepG2 Assay for human RAR-related Orphan Receptor gamma (RORg) (AID 2283011)
human RAR-related Orphan Receptor gamma (RORg), RORC (gene 6097), sequence (P51449 whole entry, looked up, the tested form may be a part): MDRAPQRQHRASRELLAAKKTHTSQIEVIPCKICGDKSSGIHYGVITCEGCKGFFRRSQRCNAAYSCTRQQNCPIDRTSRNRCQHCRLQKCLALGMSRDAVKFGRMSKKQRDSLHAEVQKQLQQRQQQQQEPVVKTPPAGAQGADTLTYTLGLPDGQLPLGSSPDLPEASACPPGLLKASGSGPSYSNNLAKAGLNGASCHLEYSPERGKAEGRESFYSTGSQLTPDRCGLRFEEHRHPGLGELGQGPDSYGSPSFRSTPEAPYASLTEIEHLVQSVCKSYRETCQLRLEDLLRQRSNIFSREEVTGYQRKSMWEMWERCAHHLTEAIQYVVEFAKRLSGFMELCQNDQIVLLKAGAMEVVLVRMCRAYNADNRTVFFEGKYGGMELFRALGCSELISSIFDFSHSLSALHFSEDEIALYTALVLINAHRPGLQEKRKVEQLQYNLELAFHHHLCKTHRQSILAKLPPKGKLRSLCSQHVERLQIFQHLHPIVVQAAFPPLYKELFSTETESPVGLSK
How it was run: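 Reporter transcripts from a transfected RORg-GAL4 chimera in HepG2 cells were quantified 24 h after dosing by RT-PCR, 6-FAM labelling, HpaI digestion and capillary electrophoresis; increases over DMSO baseline were fitted.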

[11] = biological target: Retinoic acid receptor RXR-alpha (Homo sapiens) (UniProt P19793); experiment: ATG_RXRa_TRANS: Attagene TRANS-FACTORIAL HepG2 Assay for human Retinoid X Receptor alpha (RXRa) (AID 2283012)
Retinoic acid receptor RXR-alpha (Homo sapiens), sequence (P19793 whole entry, looked up, the tested form may be a part): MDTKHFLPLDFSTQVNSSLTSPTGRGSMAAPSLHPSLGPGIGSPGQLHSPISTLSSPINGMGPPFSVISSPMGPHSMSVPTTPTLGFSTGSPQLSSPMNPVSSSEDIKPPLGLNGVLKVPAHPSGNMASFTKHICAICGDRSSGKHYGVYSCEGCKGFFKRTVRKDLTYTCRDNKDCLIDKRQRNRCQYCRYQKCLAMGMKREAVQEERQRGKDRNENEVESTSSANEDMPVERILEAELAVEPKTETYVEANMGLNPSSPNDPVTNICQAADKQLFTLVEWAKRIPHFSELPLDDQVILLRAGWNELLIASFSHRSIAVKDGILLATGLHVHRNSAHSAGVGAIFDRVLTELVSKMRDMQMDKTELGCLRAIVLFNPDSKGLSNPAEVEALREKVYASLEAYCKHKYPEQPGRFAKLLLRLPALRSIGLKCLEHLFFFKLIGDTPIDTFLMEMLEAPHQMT
How it was run: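 HepG2 cells transiently transfected with GAL4-UAS reporter units and chimeric RXRa-Gal4 protein, treated 24 h. Reporter mRNA measured by RT-PCR, fluorescent labelling, HpaI digestion and capillary electrophoresis. Induction fitted against DMSO.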

[12] = BSK_3C_VCAM1: BioMAP Diversity Plus: 3C Assay for Vascular cell adhesion molecule 1 (VCAM1) Biomarker Activity (AID 2282999; active = hit-call score of the fitted dose curve at least 0.9, where 1 is the maximum; inactive = score below 0.9); details: BioMAP 3C HUVEC, VCAM1 ELISA, cytokine-stimulated; actives raise or lower the signal
How it was run: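 Human umbilical vein endothelial cells were dosed with compound for 24 h, after which cell-surface VCAM-1 was quantified by ELISA. Bidirectional curve fitting used DMSO as negative control and activity baseline.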

[13] = BSK_4H_Eotaxin3: BioMAP Diversity Plus: 4H Assay for Eotaxin 3 Biomarker Activity (AID 2283000; active = hit-call score of the fitted dose curve at least 0.9, where 1 is the maximum; inactive = score below 0.9;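 note: CCL26 protein level quantified by ELISA in parallel with SRB cytotoxicity check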); details: primary human endothelial cells (HUVEC); actives raise or lower the signal
How it was run: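 Human umbilical vein endothelial cells (BSK_4H system) dosed with test chemical; Eotaxin-3 (CCL26) measured by ELISA 24 h after dosing. Bidirectional curve fitting relative to DMSO negative control as baseline.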

[14] = read-out: Intercellular Adhesion Molecule 1 (ICAM1), ICAM1 (gene 3383); experiment: BSK_3C_ICAM1: BioMAP Diversity Plus: 3C Assay for Intercellular Adhesion Molecule 1 (ICAM1) Biomarker Activity (AID 2283003; active = hit-call score of the fitted dose curve at least 0.9, where 1 is the maximum; inactive = score below 0.9); details: primary human endothelial cells (HUVEC); actives raise or lower the signal
How it was run: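 HUVEC primary cells stimulated under 3C conditions; ICAM1 measured by ELISA 24 h after compound dosing. Curves fitted bidirectionally against the DMSO baseline. Overt cytotoxicity checked by SRB staining of parallel cultures.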

[15] = BSK_3C_Proliferation: Cell Proliferation Assessment in the BioMAP Diversity Plus: 3C Assay (AID 2283006; active = hit-call score of the fitted dose curve at least 0.9, where 1 is the maximum; inactive = score below 0.9); details: primary human endothelial cells (HUVEC)
How it was run: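 Subconfluent HUVEC (3C system) cultured with chemical; relative cell number read at 48 h by sulforhodamine B total-protein staining (0.1% SRB after 10% TCA fixation, 560 nm). Bidirectional fit relative to DMSO.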

[16] = read-out: E-selectin (Homo sapiens) (UniProt P16581); experiment: BSK_3C_Eselectin: BioMAP Diversity Plus: 3C Assay for Eselectin Biomarker Activity (AID 2283015; active = hit-call score of the fitted dose curve at least 0.9, where 1 is the maximum; inactive = score below 0.9;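 note: cell surface E-selectin protein quantified by ELISA 24 h after dosing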); details: primary human endothelial cells (HUVEC); actives raise or lower the signal
How it was run: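 E-selectin ELISA readout, fitted bidirectionally relative to DMSO, taken 24 h post-dosing in HUVEC cultures of the 3C system. Overt cytotoxicity tracked with sulforhodamine B staining of parallel wells.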

[17] = read-out: Interleukin-1 alpha (IL1a), IL1A (gene 3552); experiment: BSK_BE3C_IL1a: BioMAP Diversity Plus: BE3C Assay for Interleukin-1 alpha (IL1a) Biomarker Activity (AID 2283016; active = hit-call score of the fitted dose curve at least 0.9, where 1 is the maximum; inactive = score below 0.9); details: primary human bronchial epithelial cells; actives raise or lower the signal
How it was run: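 Human primary bronchial epithelial cells, 24 h chemical exposure; IL-1a quantified by ELISA, fitted bidirectionally against DMSO. Cytotoxicity assessed in parallel by SRB total-protein staining at the time of measurement.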

[18] = read-out: Monocyte Chemoattractant Protein-1 (MCP1), CCL2 (gene 6347); experiment: BSK_3C_MCP1: BioMAP Diversity Plus: 3C Assay for Monocyte Chemoattractant Protein-1 (MCP1) Biomarker Activity (AID 2283017; active = hit-call score of the fitted dose curve at least 0.9, where 1 is the maximum; inactive = score below 0.9); details: primary human endothelial cells (HUVEC); actives raise or lower the signal
How it was run: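 MCP-1 was measured by ELISA 24 h after dosing in primary HUVEC 3C cultures and fitted in both directions relative to DMSO; cytotoxicity was checked by SRB total-protein staining in parallel wells.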

[19] = read-out: Monocyte Chemoattractant Protein-1 (MCP1), CCL2 (gene 6347); experiment: BSK_4H_MCP1: BioMAP Diversity Plus: 4H Assay for Monocyte Chemoattractant Protein-1 (MCP1) Biomarker Activity (AID 2283018; active = hit-call score of the fitted dose curve at least 0.9, where 1 is the maximum; inactive = score below 0.9); details: primary human endothelial cells (HUVEC); actives raise or lower the signal
How it was run: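 Human umbilical vein endothelial cells (4H system) exposed to chemicals for 24 h in 96-well format. MCP-1 measured by ELISA; bidirectional fitting against DMSO, with SRB total-protein staining in parallel cultures for cytotoxicity.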

[20] = biological target: human Retinoid X Receptor beta (RXRb), RXRB (gene 6257) (UniProt P28702); experiment: ATG_RXRb_TRANS: Attagene TRANS-FACTORIAL HepG2 Assay for human Retinoid X Receptor beta (RXRb) (AID 2283013)
How it was run: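 HepG2 cells were transiently transfected with multiplexed GAL4-UAS reporters and a chimeric RXRb-Gal4 construct, then exposed for 24 h. Reporter mRNA was quantified by RT-PCR, FAM labeling, HpaI digestion and capillary electrophoresis; gain of signal was scored against DMSO.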

Measured: AC50

CC(C)CBr
inactive: [1] | [2] | [3] | [4] | [5] | [6] | [7]

CCOP(=O)(O)C(N)=O
inactive: [8] | [4] | [9] | [5] | [10] | [7]

COC(N)=O
inactive: [2] | [4] | [11] | [7]

O=S(=O)(c1ccc(O)cc1)c1ccc(O)cc1
inactive: [9] | [11] | [7]
active: [4] 22.4 µM

CCCCc1ccccc1
inactive: [12] | [13] | [14] | [15] | [9] | [11] | [7] | [16] | [17] | [18] | [19]

N#Cc1ccc(O)cc1
inactive: [3] | [6] | [10] | [11] | [7]

CC(=O)CCc1ccc2c(c1)OCO2
inactive: [1] | [2] | [8] | [4] | [9] | [11]

CO/N=C(/C(=O)OC)c1ccccc1COc1ccccc1C
inactive: [2] | [3] | [8] | [5] | [6] | [11] | [20] | [7]
active: [9] 4.28 µM

Oc1ccccc1Br
inactive: [1] | [9]

CC(=O)c1ccc(-c2ccccc2)cc1
inactive: [1] | [2] | [4] | [10] | [11] | [7]
active: [9] 24.7 µM

Clc1ccc(Oc2ccccc2)cc1
inactive: [1] | [3] | [4] | [9] | [11] | [7]

O=[N+]([O-])c1cc(Cl)ccc1Cl
inactive: [9] | [11] | [20] | [7]
active: [4] 16.1 µM

Cc1ccc(C(=O)Cl)cc1
inactive: [1] | [8] | [4] | [6] | [10] | [11]

C=C(C)C(=O)OCC1CO1 (configuration not stated)
inactive: [8] | [4] | [6]

Cn1[nH]nnc1=S
inactive: [1] | [3] | [8] | [9] | [6] | [11]
